High-throughput results from PubChem BioAssay.
Sampled rows, rich in hits. Any-hit rate of the full collection: about 1.6%.
KCNQ2 inh – rat KCNQ2 potassium channel inhibitors, primary screen, cell-based, CHO-K1, FluxOR thallium flux, B-score | Potassium voltage-gated channel subfamily KQT member 2 (Rattus norvegicus), O88943 | 20 min; hits give low values | B-score at 10 µM | actives 1.1% (n = 310,000);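 active = fluorescence ratio B-score at most minus 3 library SDs, with starting brightness B-score within 2 library SDs, cut at about -5.5 in these data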
Target sequence (O88943 whole entry, looked up): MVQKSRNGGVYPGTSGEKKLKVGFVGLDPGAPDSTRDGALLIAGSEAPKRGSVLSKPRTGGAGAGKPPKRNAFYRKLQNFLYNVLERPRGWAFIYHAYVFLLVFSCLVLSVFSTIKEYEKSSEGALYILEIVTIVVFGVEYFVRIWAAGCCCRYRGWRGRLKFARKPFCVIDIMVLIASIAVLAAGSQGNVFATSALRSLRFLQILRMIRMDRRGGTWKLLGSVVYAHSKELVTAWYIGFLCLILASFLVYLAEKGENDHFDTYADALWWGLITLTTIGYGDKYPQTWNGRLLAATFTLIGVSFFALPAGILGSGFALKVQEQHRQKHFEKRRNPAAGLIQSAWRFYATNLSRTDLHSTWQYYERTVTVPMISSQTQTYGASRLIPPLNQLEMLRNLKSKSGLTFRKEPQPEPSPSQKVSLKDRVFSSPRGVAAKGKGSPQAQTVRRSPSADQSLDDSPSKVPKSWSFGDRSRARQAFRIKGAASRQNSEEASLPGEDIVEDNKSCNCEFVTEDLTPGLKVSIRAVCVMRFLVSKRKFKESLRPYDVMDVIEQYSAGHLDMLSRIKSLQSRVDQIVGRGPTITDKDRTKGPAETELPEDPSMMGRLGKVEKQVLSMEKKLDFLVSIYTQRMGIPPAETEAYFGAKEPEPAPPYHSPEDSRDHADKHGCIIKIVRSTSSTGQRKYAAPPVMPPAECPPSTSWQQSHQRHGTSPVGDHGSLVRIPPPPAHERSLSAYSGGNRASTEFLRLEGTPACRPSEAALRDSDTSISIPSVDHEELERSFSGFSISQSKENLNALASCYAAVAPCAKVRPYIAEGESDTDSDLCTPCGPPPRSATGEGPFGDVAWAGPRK
KCNQ2 enhance – potentiators of rat KCNQ2 potassium channel | CHO-K1 KCNQ2, FluxOR thallium flux fluorescence; hits give high values | actives 0.54% (n = 310,000) | Potassium voltage-gated channel subfamily KQT member 2 (Rattus norvegicus), O88943 | B-score at 10 µM;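 active = fluorescence ratio B-score at least 3 SD of library B-scores, with initial fluorescence B-score within 3 of them, cut at about 5.3 in these data; same plate scores as AID 2156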;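 note: B-score of peak minus minimum over baseline fluorescence ratio after K+ and Tl+ stimulus; positive B-score means potentiation of KCNQ2 with more thallium influx and brighter signal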
KCNQ2 block conf – rat KCNQ2 potassium channel inhibitors, confirmation, cell-based, thallium flux; shares compounds with KCNQ2 inh; KCNQ2-expressing cells, inhibition; hits give low values; activity change, negative = inhibition, % at 10 µM; actives 57% (n = 1,000); AID 493025, 2011
KCNQ1 spec – human KCNQ1 channel inhibition, counter-screen for KCNQ2 inhibitor project, cell-based, FluxOR thallium flux; actives 15% (n = 1,000); KCNQ1-expressing cells, FluxOR thallium flux fluorescence; hits give low values; activity change, negative = inhibition, % at 10 µM; shares compounds with KCNQ2 inh;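 active = activity change at least 3 SD of negative controls below their mean in both duplicate wells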;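 note: CHO cells stably transfected with KCNQ1 and depolarized by potassium stimulus; peak minus minimum fluorescence over baseline after thallium addition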
CHO parental ctr – thallium flux change in parental CHO cells, counter-screen for KCNQ2 inhibitor project. shares compounds with KCNQ2 inh. hits give low values. activity change, % at 10 µM. actives 14% (n = 1,000). AID 493029, 2011
KCNQ2 inh confirm – rat KCNQ2 channel inhibitors, confirmation, cell-based, automated patch clamp, single concentration. shares compounds with KCNQ2 inh. KCNQ2-expressing cells, automated patch clamp current. calls only at 10 µM. actives 49% (n = 550). AID 588531, 2011
Large screens that a line does not name were inactive (follow-up assays come after a bar, where shown). Unless noted, the rule behind the calls is not given here.

CN(C)c1nnnn1-c1cccc(Oc2ncc(C(F)(F)F)cc2Cl)c1	none (no result: KCNQ2 enhance)
O=C(NCc1ccccc1)c1cccc(COc2cc(Cl)ccc2Cl)c1	none (no result: KCNQ2 enhance)
Cc1ccccc1C(=O)N1CCN(C(c2ccccc2)c2ccccc2)CC1	none (no result: KCNQ2 enhance)
CN1CCN(c2nc3ccccn3c(=O)c2C=C(C#N)C#N)CC1	none (no result: KCNQ2 enhance)
O=C(NC1CCCCC1)N(Cc1ccccc1)Cc1ccco1	KCNQ2 inh -8.1 | KCNQ2 block conf inactive | KCNQ1 spec inactive | CHO parental ctr inactive
Cc1[nH]c(C)c(S(=O)(=O)N2CCCCC2)c1C(=O)N1CCCCC1	none
NS(=O)(=O)c1ccc(CCNC(=O)C(c2ccccc2)c2ccccc2)cc1	none
O=C(NCCC(=O)N(CCc1ccccc1)Cc1ccccc1)c1ccc(Br)cc1	KCNQ2 inh -9.15 | KCNQ2 block conf -18.5% | KCNQ1 spec inactive | CHO parental ctr inactive | KCNQ2 inh confirm inactive
CSc1nc(Cl)c(Cc2ccc(OC(C)C)cc2)c(N2CCOCC2)n1	KCNQ2 inh -11 | KCNQ2 block conf inactive | KCNQ1 spec inactive | CHO parental ctr inactive
c1ccc2c(c1)nc(NCc1ccc3c(c1)OCO3)n2CCN1CCOCC1	none (no result: KCNQ2 enhance)
Cc1cccc(-n2nc3c(c2NC(=O)c2ccc(Br)o2)CSC3)c1	KCNQ2 inh -9 | KCNQ2 block conf -28% | KCNQ1 spec inactive | CHO parental ctr inactive | KCNQ2 inh confirm inactive
Cc1nn(C(C)C(=O)N2CCCCC2)c(=O)c2c1sc1ccccc12 (centres undefined)	KCNQ2 inh -8.9 | KCNQ2 block conf -30% | KCNQ1 spec inactive | CHO parental ctr inactive | KCNQ2 inh confirm active
CCOC(=O)C1=NN(C(=O)c2ccccc2)C(O)(c2ccc(C)cc2)C1 (centres undefined)	none
Cc1cccc(NC(=O)c2cnn(-c3ccccc3)c2C)c1C	none (no result: KCNQ2 enhance)
CCn1c(=O)c(C(=O)NCc2ccc(OC)cc2)c(O)c2ccccc21	none (no result: KCNQ2 enhance)
O=[N+]([O-])c1c(NCCCO)cc(Sc2nc3ccccc3s2)c2nonc12	none (no result: KCNQ2 enhance)
CCN1C(=O)[C@H]2[C@@H](c3ccc(-c4cccc(Cl)c4)cc3)N[C@@](C)(C(=O)OC)[C@H]2C1=O	none
CN1/C(=C\C(=O)c2cncc(Br)c2)C(C)(C)c2ccccc21	KCNQ2 inh -8 | KCNQ2 block conf -40% | KCNQ1 spec -43% | CHO parental ctr -37% | KCNQ2 inh confirm inactive
CCCCNC(=O)CCc1nc2cccnc2n1Cc1ccccc1	none
O=C(NCCS(=O)(=O)N1CCN(c2ccccc2F)CC1)c1cc(=O)c2ccccc2o1	none (no result: KCNQ2 enhance)
CCOC(=O)C1=C(COCCN)NC(C)=C(C(=O)OC)C1c1ccccc1Cl (centres undefined)	none (no result: KCNQ2 enhance)
Cc1ccccc1NC(=O)C1C2CCCCC21 (centres undefined)	none (no result: KCNQ2 enhance)
O=C(NC12CC3CC(CC(C3)C1)C2)c1c(Cl)cccc1Cl	none
COc1ccc(C2=NS(=O)(=O)N(C)C(C(=O)NC3CCCCC3)=C2)cc1OC	none
COc1ccc(/C=C/C(=O)c2ccccc2)cc1COc1ccc(F)cc1	KCNQ2 inh -6.6 | KCNQ2 block conf inactive | KCNQ1 spec inactive | CHO parental ctr inactive
CCn1c(N2CCN(C(=O)C34CC5CC(CC(C5)C3)C4)CC2)nc2ccccc21	KCNQ2 inh -8.6 | KCNQ2 block conf -40% | KCNQ1 spec -37% | CHO parental ctr -36% | KCNQ2 inh confirm active
C=CCn1c(C)cc(C(=O)COC(=O)COc2ccccc2C#N)c1C	none (no result: KCNQ2 enhance)
COc1c(Cl)cc(-c2noc(C)c2C(=O)NCc2ccccc2)cc1Cl	none
COc1ccc(CCNC(=O)CSc2ccccn2)cc1OC	none
O=C(Nc1c2c(nn1-c1ccccc1)CS(=O)C2)c1ccc2c(c1)OCO2 (centres undefined)	none
CC(C)n1c(NCc2nc3ccccc3n2C)nc2ccccc21	none (no result: KCNQ2 enhance)
COc1ccc(-n2c(=O)c3c4c(sc3n(CC(=O)Nc3cc(C)[nH]n3)c2=O)CCCC4)c(OC)c1	KCNQ2 inh -6.7 | KCNQ2 block conf inactive | KCNQ1 spec inactive | CHO parental ctr inactive
O=[N+]([O-])c1ccc(C2CCCC/C2=N/OCc2ccccc2F)c([N+](=O)[O-])c1 (centres undefined)	KCNQ2 inh -10 | KCNQ2 block conf -36% | KCNQ1 spec inactive | CHO parental ctr inactive | KCNQ2 inh confirm inactive
CC(C)CCNc1nc(-c2ccco2)c2c(c1C#N)CCCC2	KCNQ2 inh -6.8 | KCNQ2 block conf inactive | KCNQ1 spec inactive | CHO parental ctr inactive
Cc1cccc(NC(=O)CCc2nnc3ccc(N4CCC(C)CC4)nn23)n1	none (no result: KCNQ2 enhance)
O=C(Nc1cccc(Cl)c1N1CCCC1)c1ccc([N+](=O)[O-])o1	none
COc1ccccc1NC(=S)NNC(=O)c1ccccc1Br	none (no result: KCNQ2 enhance)
CC(C)(C)C1=CC=C(C(C)(C)C)C(=O)C1=O	none (no result: KCNQ2 enhance)
CCOP(=O)(O)c1cccc(OCCOCCOc2cccc(P(=O)(O)OCC)c2)c1	none (no result: KCNQ2 enhance)
COC(=O)c1c(NC(=O)COC(=O)c2ccc(Cl)nc2)sc(C)c1C	none (no result: KCNQ2 enhance)
CC(C)Cn1c(O)c(N=NC(=O)c2cccc(S(=O)(=O)N3CCCCC3)c2)c2ccccc21	KCNQ2 inh -9.3 | KCNQ2 block conf inactive | KCNQ1 spec inactive | CHO parental ctr inactive
COc1ccccc1NC(=O)C1=C(C)NC(SCC(=O)c2ccccc2)=C(C#N)C1c1ccco1 (centres undefined)	KCNQ2 inh -12 | KCNQ2 block conf inactive | KCNQ1 spec inactive | CHO parental ctr inactive
COc1ccccc1C(=O)Nc1ccnn1C1CCN(C/C=C/c2ccc(F)cc2)CC1	none
Cc1ccc(-c2cc(-c3ccccc3)nc(Cl)n2)cc1	KCNQ2 inh -8.3 | KCNQ2 block conf inactive | KCNQ1 spec inactive | CHO parental ctr inactive
O=C(NCc1ccccc1Cl)c1cnccn1	none
Cc1cccc(-c2nc(CN3CCCC(C(=O)NC4CCC(C)CC4)C3)c(C)o2)c1 (centres undefined)	KCNQ2 inh -9.6 | KCNQ2 block conf -26% | KCNQ1 spec inactive | CHO parental ctr inactive | KCNQ2 inh confirm active
Cn1cc(/C=C(\NC(=O)c2ccccc2)C(=O)N2CCOCC2)c2ccccc21	none (no result: KCNQ2 enhance)
CC(C)c1ccc(/C=C/C(=O)N2CCCCCC2)cc1	none (no result: KCNQ2 enhance)
CN(Cc1nccn1C)C(=O)c1ccc2nc(Cc3ccccc3F)oc2c1	none (no result: KCNQ2 enhance)
CCC(C(=O)Nc1ccccc1N1CCCC1)c1ccccc1 (centres undefined)	KCNQ2 inh -7.23 | KCNQ2 block conf -35.5% | KCNQ1 spec inactive | CHO parental ctr inactive | KCNQ2 inh confirm active
CC(C)(C)c1ccc(-c2cc(C(=O)NNC(=O)Nc3ccccc3)c3ccccc3n2)cc1	none (no result: KCNQ2 enhance)
CC(C)=CC(=O)OCC(=O)NC1CCCc2ccccc21 (centres undefined)	KCNQ2 inh -6.7 | KCNQ2 block conf inactive | KCNQ1 spec inactive | CHO parental ctr inactive
